Assay [1] can be described thus: A CellTox Green Cytotoxicity Assay to monitor cytotoxicity in HEK293 cells - 40 hour (AID 1224871). Note: nearly all actives have a fitted effect of over 45% in size. Note: potency is the fitted concentration of half-maximal effect. A digest of the protocol:
(§1)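 Nonlytic real-time cytotoxicity: HEK293 + CellTox Green reagent plated, 5 h preincubation, pintool compound addition (23 nL in DMSO), 37 C for 40 h, fluorescence measured at successive time points.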

The nature of assay [2]: qHTS RealTime-Glo MT Cell Viability Assay in HEK293 cells - 16 hour (AID 1224872). For activity change, negative = cytotoxicity: top concentration of the series differs between compounds. Note: nearly all actives have a fitted effect of over 50% in size. Note: potency is the fitted concentration of half-maximal effect. In a few lines:
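Assay medium contained NanoLuc luciferase plus cell-permeant prosubstrate, added with HEK293 cells at 600 cells/well. After 5 h at 37 C/5% CO2 compounds were added; plates stayed at 37 C for 40 h with serial luminescence reads.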
(In general: In qHTS, concentration-response curves come from the screen itself.)

Assay [3] in a line: qHTS RealTime-Glo MT Cell Viability Assay in HepG2 cells - 8 hour (AID 1224873). Note: nearly all actives have a fitted effect of over 55% in size. In a few lines:
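HepG2 cells mixed with RealTime-Glo MT reagents (NanoLuc plus cell-permeant prosubstrate) were seeded at 600 cells/well, incubated 5 h at 37 C/5% CO2, then pinned with compounds in DMSO; nonlytic luminescence tracked viability during 40 h treatment.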

Assay [4] in a line: A CellTox Green Cytotoxicity Assay to monitor cytotoxicity in HEK293 cells - 24 hour (AID 1224875). For activity change: series mostly up to about 77 µM. Note: nearly all actives have a fitted effect of over 45% in size. Note: potency is the fitted concentration of half-maximal effect. In a few lines: as §1
Assay [5] in a line: A CellTox Green Cytotoxicity Assay to monitor cytotoxicity in HepG2 cells - 16 hour (AID 1224876). Note: nearly all actives have a fitted effect of over 45% in size. Note: potency is the fitted concentration of half-maximal effect. In a few lines:
(§2)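 Read-out is fluorescence of a cyanine dye excluded from live cells that stains DNA of dead HepG2 cells, with signal proportional to cytotoxicity. Plates were read at 0, 8, 16, 24, 32 and 40 h after compound addition.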

Assay [6] can be described thus: qHTS RealTime-Glo MT Cell Viability Assay in HepG2 cells - 32 hour (AID 1224877). Note: nearly all actives have a fitted effect of over 55% in size. Note: potency is the fitted concentration of half-maximal effect. A digest of the protocol:
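qHTS, HepG2, 600 cells/well, RealTime-Glo (NanoLuc + prosubstrate) added with cells; 5 h preincubation; DMSO compound addition; 37 C; luminescence at 0/8/16/24/32/40 h.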

Assay [7] in a line: A CellTox Green Cytotoxicity Assay to monitor cytotoxicity in HepG2 cells - 24 hour (AID 1224878). Note: nearly all actives have a fitted effect of over 45% in size. Note: potency is the fitted concentration of half-maximal effect. In a few lines:
as §2

A short description of assay [8]: A CellTox Green Cytotoxicity Assay to monitor cytotoxicity in HepG2 cells - 40 hour (AID 1224879). Note: nearly all actives have a fitted effect of over 40% in size. Note: potency is the fitted concentration of half-maximal effect. In a few lines: as §2
Assay [9] can be described thus: qHTS RealTime-Glo MT Cell Viability Assay in HEK293 cells - 0 hour (AID 1224880). A digest of the protocol:
(§3)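 Cells were seeded together with NanoLuc luciferase and a prosubstrate that viable cells reduce to a luciferase substrate. After a 5 h incubation at 37 C/5% CO2, compounds were added and luminescence was measured repeatedly during 40 h of treatment.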

The nature of assay [10]: qHTS RealTime-Glo MT Cell Viability Assay in HEK293 cells - 40 hour (AID 1224874). Note: nearly all actives have a fitted effect of over 50% in size. Note: potency is the fitted concentration of half-maximal effect. The settings on record: RealTime-Glo luminescence; max response: stronger effect = lower value. In a few lines:
as §3

“And” between values parts separate entries of the source, which are not always exact repeats. Equal entries are not always repeated. Inconclusive results are not listed. A number with no mark means an inactive call. The source made the active and inactive calls. Calls come from the whole dose curve; as a rule, active = well fitted curve in the direction sought with a large enough effect in the repeat runs; inconclusive = weak or mixed curves; inactive = no such curve, though single readings can be large; an effect the other way counts as inactive or inconclusive.
% is set by controls: 0 for no effect and ±100 for the full control effect.

`CCCCCCCC/C=C\CCCCCCCCCCCC(=O)O`: the Potency entry in assay [1], in assay [2], in assay [3], in assay [4], in assay [5] and in [6] was “inactive” in each case. Also, the Potency result in [7], in assay [8] and in assay [9] was “inactive” throughout.
For `O=c1[nH]ncc2ccccc12`, the Potency entry in [1], in assay [2], in assay [3], in assay [4], in assay [5] and in assay [6] was “inactive” in each case. Besides, the Potency result in assay [7], in assay [8] and in [9] was “inactive” in each case. Moreover, the max response in assay [10] was 6.19%.
Take `C=CCc1ccccc1OCC(O)CNC(C)C` (centres undefined): the Potency result in assay [1], in assay [2], in assay [3], in [4], in [5] and in assay [6] was “inactive” throughout. Moreover, the Potency entry in assay [7], in [8] and in [9] was “inactive” throughout. The max response in assay [10] is -5.29%.
`Nc1nnc(-c2ccc([N+](=O)[O-])o2)o1`: the Potency result in assay [1], in [2], in [3], in assay [4], in assay [5] and in [7] was “inactive” each time. For the same molecule, the Potency result in assay [9] is “inactive”. Also, the max response in assay [10] was -27%.
As to `CCC(C)COC(=O)CC(C)C` (centres undefined), the Potency result in assay [1], in assay [2], in [3], in assay [4], in assay [6] and in [9] was “inactive” in each case. Also, the Potency in assay [7] was 54.9 µM (active); in [8], 49 µM (active).
With `c1ccc2c(c1)CCc1ccccc1N2`, the Potency in [1] is 49.2 µM (active). Further, the Potency result in assay [2], in [3], in assay [4], in assay [5], in [6] and in assay [7] was “inactive” throughout. Also, the Potency result in assay [8] and in assay [9] was “inactive” throughout. Besides, the max response in [10] was -22.1% and -5.28%.
Take `CC(C)=CCC/C(C)=C/CC/C(C)=C/C(=O)OCC(=O)[C@@]1(O)CC[C@H]2[C@@H]3CCC4=CC(=O)C=C[C@]4(C)[C@H]3[C@@H](O)C[C@@]21C`: the Potency result in assay [1], in assay [4], in assay [5], in [7], in [8] and in assay [9] was “inactive” throughout. The Potency is 5.35 µM (active) in assay [2] and 4.25 µM (active) in assay [10].
Turning to `Oc1cccc(Nc2ccccc2)c1`, the Potency result in assay [1], in [3], in [4], in assay [5], in [6] and in assay [7] was “inactive” each time. Besides, the Potency result in [8] and in assay [9] was “inactive” each time. Besides, the Potency in assay [2] was 22.8 µM (active); in [10], 12.8 µM (active).
`O=C(O)C[C@H](NC(=O)OCc1ccccc1)C(=O)O`: the Potency entry in assay [1], in assay [2], in assay [3], in [4], in assay [5] and in assay [6] was “inactive” throughout. Also, the Potency result in assay [7], in assay [8] and in assay [9] was “inactive” in each case. In [10], the max response is -0.276%.
Take `O=C(CCCN1CC=C(n2c(=O)[nH]c3ccccc32)CC1)c1ccc(F)cc1`: the Potency result in [1], in assay [3], in assay [4], in assay [5], in assay [6] and in [8] was “inactive” in each case. In assay [9], the Potency result was “inactive”. The Potency in assay [2] and in assay [10] was 9.52 µM (active) in each case.
In the case of `C[C@@H]1CN(CCCn2c3ccccc3c3ccccc32)C[C@H](C)N1`, the Potency is 23.9 µM (active) in [1]; 26.8 µM (active) in assay [2]; 23.9 µM (active) in assay [10]; 23.9 µM (active) in assay [4]; 26.8 µM (active) in [5]; 23.9 µM (active) in assay [6]. The values for the Potency in [7] and in assay [8] were 26.8 µM (active) and 23.9 µM (active), respectively.
On to `CCCCCCCCOc1ccc(C(=O)O)cc1`, for which the Potency entry in assay [1], in [2], in assay [3], in assay [4], in [5] and in assay [6] was “inactive” in each case. For the same molecule, the Potency result in assay [7], in [8] and in assay [9] was “inactive” in each case. In addition, the max response in assay [10] was -8.38%.
Consider `Nc1ncnc2c1ncn2[C@H]1CC[C@@H](CO)O1`, for which the Potency entry in assay [1], in [2], in [3], in [4], in assay [5] and in assay [6] was “inactive” in each case. The Potency result in assay [7], in [8] and in assay [9] was “inactive” in each case. Further, the max response in assay [10] is 18.9%.
`COc1ncnc(NS(=O)(=O)c2ccc(N)cc2)c1OC`: the Potency entry in assay [1], in assay [2], in [3], in [4] and in assay [6] was “inactive” throughout. Also, the max response in assay [10] was -0.242%.
In the case of `Cc1cc(=O)c2c(O)c3c(O)cc(=O)c4c3c3c(cc(O)c1c23)C(C)(C)C=4O`, the Potency in [1] is 4.65 µM (active); in assay [4] it was 5.22 µM (active); in [5], 4.65 µM (active); in [7], 4.65 µM (active); in assay [8], 3.69 µM (active). The activity change, negative = cytotoxicity in [2] was -25.2% [at 15.8 µM]; in [9], 0.327% [at 15.8 µM]. The viability change, negative = cytotoxic in [3] was -10.2% [at 15.8 µM].
For `C=C1c2cccc(O)c2C(O)=C2C(=O)[C@]3(O)C(O)=C(C(N)=O)C(=O)[C@@H](N(C)C)[C@@H]3[C@@H](O)[C@H]12`, the Potency entry in assay [1], in [2], in assay [3], in assay [4], in assay [5] and in [6] was “inactive” throughout. Besides, the Potency entry in assay [7], in assay [8] and in [9] was “inactive” throughout. The max response in assay [10] is 3.62%.
For `CCC1(CO)COCOC1`, the Potency entry in assay [1], in assay [2], in assay [3], in assay [4], in assay [5] and in assay [6] was “inactive” throughout. The Potency entry in assay [7], in assay [8] and in assay [9] was “inactive” in each case. In addition, the max response in assay [10] is -7.69%.
Turning to `CC(=O)Nc1cc(S(=O)(=O)O)cc2cc(S(=O)(=O)O)c(N=Nc3ccccc3)c(O)c12`, the Potency result in [1], in [2], in [3], in assay [4], in [5] and in assay [6] was “inactive” throughout. Moreover, the Potency entry in [7], in assay [8] and in assay [9] was “inactive” in each case. The max response in assay [10] was -17.9%.

The values are drawn from PubChem BioAssay (Tox21).
